# Bioassay records deposited in PubChem BioAssay by several laboratories.
# CendR NRP1 mod: alters CendR peptide binding to human NRP-1 | O14786 | FAM-RPARPAR peptide binding to NRP-1, fluorescence polarization | inhibition, % at 25 µM | 360,000 tested, 0.85% active;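 active = inhibition or corrected inhibition above about 18%, plus a signal ratio from 0.5 to 1.5, limit read from the data, passing the limit was not always enough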
# proKLK7 act: activates the human kallikrein-7 zymogen. P49862. activation, % at 7 µM. 370,000 tested, 0.9% active. purified proKLK7, EDANS-DABCYL substrate fluorescence; 100% is mature enzyme control, 0% vehicle;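 active = activation above the mean of all tested compounds plus 3 SD, computed per campaign excluding outliers beyond control limits, cut at about 13% in these data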
# ADAM10 inh: inhibits human ADAM10. O14672. recombinant ADAM10, EDANS/DABCYL FRET peptide cleavage, 3 h. inhibition, % at 7 µM. 370,000 tested, 0.62% active. AID 720582;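 active = inhibition above a per-campaign cutoff equal to the mean of compounds falling between control-based bounds plus 3 SD, cut at about 20% in these data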
# Target sequence (O14672 214-748 limits assumed): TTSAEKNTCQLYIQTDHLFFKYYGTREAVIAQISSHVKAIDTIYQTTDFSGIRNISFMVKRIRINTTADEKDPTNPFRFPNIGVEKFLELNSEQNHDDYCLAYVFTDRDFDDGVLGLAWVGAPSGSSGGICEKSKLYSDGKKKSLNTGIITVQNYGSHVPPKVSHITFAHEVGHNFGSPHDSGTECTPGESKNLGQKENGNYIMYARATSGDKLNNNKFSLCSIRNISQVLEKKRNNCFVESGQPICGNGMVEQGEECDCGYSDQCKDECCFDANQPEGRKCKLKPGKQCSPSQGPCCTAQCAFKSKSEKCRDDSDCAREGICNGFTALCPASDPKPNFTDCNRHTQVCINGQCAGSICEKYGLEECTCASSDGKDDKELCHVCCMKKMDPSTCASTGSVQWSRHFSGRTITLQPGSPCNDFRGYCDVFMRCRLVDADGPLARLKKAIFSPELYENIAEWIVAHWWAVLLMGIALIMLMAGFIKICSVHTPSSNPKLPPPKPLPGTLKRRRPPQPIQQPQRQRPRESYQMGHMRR
# sPLA2-III inh: Blocks human group III sPLA2 activity; Q9NZ20; inhibition, % at 12.2 µM; 370,000 tested, 0.56% active; QFRET BODIPY PC-A2 liposome hydrolysis, fluorescence;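 active = inhibition above mean plus 3 SD of compounds lying within the high and low control bounds, cut at about 19% in these data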
# ADAM17 inh: ADAM17 inhibition, QFRET primary screen | P78536 | recombinant ADAM17, EDANS/DABCYL FRET peptide cleavage | inhibition, % at 6.95 µM | 370,000 tested, 0.83% active | AID 720648;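 active = inhibition above the mean of compounds lying between control limits plus 3 SD, set per campaign, cut at about 8.5% in these data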
# proKLK7 act conf: proKLK7 activation, confirmation. activation, % at 7 µM. purified proKLK7, EDANS-DABCYL substrate fluorescence; scaled: vehicle 0, mature enzyme 100. 3,200 tested, 68% active. shares compounds with proKLK7 act;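 active = activation, as change over the incubation, above the mean of all tested compounds plus 3 SD, cut at about 13% in these data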
# EDANS-DABCYL int: fluorescence interference counter-screen for KLK7 activators; shares compounds with proKLK7 act; EDANS-DABCYL substrate fluorescence interference, no enzyme, 4 h; solvent 0%, active enzyme control 100%; activation, % at 7 µM; 3,200 tested, 80% active; AID 686952;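 active = activation above the all-compound mean plus 3 SD, ignoring values outside control-based bounds, cut at about 4.8% in these data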;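 note: value is the 4 h activation minus the activation read at time zero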
# K7 EDANS ctr: optically interferes with EDANS-DABCYL fluorescence, kallikrein-7 activator counter-screen; shares compounds with proKLK7 act; EDANS-DABCYL peptide fluorescence interference, no enzyme; EC50, µM; 250 tested, 20% active;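 active = compounds that raise the fluorescence signal in this interference counterscreen, with EC50 at or below 10 µM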;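 note: intact quenched peptide substrate alone read at 355 nm excitation and 520 nm emission; signal is fluorescence gain from T0 to T4 after four hours at room temperature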
# Hits are given with their value; n = inactive; x = no result shown. An excerpt weighted towards active compounds, which were near 3.4% of everything screened.
SMILES,CendR NRP1 mod,proKLK7 act,ADAM10 inh,sPLA2-III inh,ADAM17 inh,proKLK7 act conf,EDANS-DABCYL int,others
Nc1c(C(=O)NCCN2CCOCC2)c2nc3ccccc3nc2n1-c1cccc(F)c1,n,30.4,n,n,n,n,n,
CCc1ccc2nc3nc(C)cc(C)c3c(N)c2c1,n,32.2,n,n,n,32.4,40.3,
Cc1ccc(C(=O)OCC(=O)c2ccc(Cl)s2)s1,34,n,n,n,n,x,x,
COc1cccc(-c2cnc(C(O)c3ccc(F)cc3C)[nH]2)c1 (stereo unspecified),n,n,n,n,n,x,x,
CCCc1cc(NCCN(C)C)n2c(nc3ccccc32)c1C#N,n,57.1,n,n,n,20.1,6.5,K7 EDANS ctr=n
N#Cc1c(N)n(CCCN2CCOCC2)c2nc3ccccc3nc12,n,47,n,n,n,68,79,
CC(C)C(=O)Nc1ccc(-c2nc3ncccc3o2)cc1,n,14.4,n,n,n,n,6.6,
CCOC(=O)[C@@H]1[C@H]2COc3ccccc3[C@H]2N2C(=O)N(c3ccc(C)cc3)C(=O)[C@]12C,n,n,n,n,n,x,x,
COCC(=O)N(C)c1nnc(-c2ccc([N+](=O)[O-])cc2)s1,n,n,n,n,n,x,x,
CCN(CC)S(=O)(=O)c1cccc(-c2cn3cccnc3n2)c1,n,20.7,n,n,n,37.5,24.7,K7 EDANS ctr=n
CCCC[C@H]1C2CC(OC(=O)NCCCC(=O)OCC)C(C2)[C@H]2CCCCN21 (stereo partly specified),x,n,n,n,n,x,x,
COc1cc(/C=c2\sc3nc(=O)c(-c4ccccc4)nn3c2=O)ccc1OCCC(C)C,40,n,n,n,n,x,x,
COc1ccc(/C=C/C(=O)c2ccc(O)cc2)cc1,n,12.7,n,n,n,n,n,
CCOC(=O)c1sc(=S)n(-c2ccccc2)c1N,n,n,n,n,n,x,x,
S=C(NCC1CCCO1)Nc1ccc(Cl)cc1 (stereo unspecified),n,n,n,n,n,x,x,
CCOC(=O)NN1C(=O)c2ccccc2NC1c1ccc(OC)c(OC)c1 (stereo unspecified),n,20,n,n,n,25,26,
COc1ccc(Oc2c(C)oc3c(CN4CCOCC4)c(O)ccc3c2=O)cc1,n,n,n,n,n,x,x,
O=S(=O)(Nc1ccc(C(O)(C(F)(F)F)C(F)(F)F)cc1)c1cccs1,x,x,n,n,n,x,x,
CCCCS(=O)(=O)N1C2=NC3=C(C(=O)N(CCOC)C3=O)C3N(C)c4ccccc4[C@]23C[C@H]1CO (stereo partly specified),x,n,n,n,n,x,x,
O=C(C1CCCN1S(=O)(=O)c1ccc(Br)s1)N1CCN(c2ccccc2)CC1 (stereo unspecified),x,n,n,n,n,x,x,
COc1ccc(-c2oc3c(c2C#CC2(O)CCCCC2)C(OC(C)=O)CCC3)cc1 (stereo unspecified),n,n,n,n,n,x,x,
COc1ccccc1-c1nnc(N(C)C(=O)C2CCCO2)s1 (stereo unspecified),n,17.8,n,n,n,26.3,26.2,
COc1cc(OC)c2ccc(=O)oc2c1,n,90,n,n,n,49,61,
N#CCC[C@H]1CC[C@]2(CCCN(c3ccccc3)C2)O1,x,n,n,n,n,x,x,
Nc1ccc2nc(-c3cccs3)[nH]c2c1,n,73.0,n,n,n,67.1,69.2,
SMILES,CendR NRP1 mod,proKLK7 act,ADAM10 inh,sPLA2-III inh,ADAM17 inh,proKLK7 act conf,EDANS-DABCYL int,others
COC(=O)[C@]12C[C@H](CC(=O)NCC34CC5CC(CC(C5)C3)C4)C(=O)N(Cc3ccccc3)C1=C[C@H](C(C)(C)C)O[C@@H]2C,x,n,n,n,n,x,x,
COc1ccc(-c2ccc(CN3C(C(C)C)C(=O)N(Cc4cn(Cc5ccco5)nn4)CCS3(=O)=O)cc2)cc1 (stereo unspecified),n,n,n,n,n,x,x,
O=C(NCC1COc2ccccc2O1)c1ccc(NC(=O)C(Cl)Cl)cc1 (stereo unspecified),x,n,n,n,n,x,x,
Cc1coc2c1c(C)cc1oc(=O)c(CC(=O)NCCC(=O)O)c(C)c12,20,30,n,n,n,64,75,
COC(=O)C1=NN(c2ccccc2OC)C2C(=O)N(c3ccccc3OC)C(=O)C12 (stereo unspecified),n,14.8,n,n,n,n,10.6,
CNc1ccc(Cl)cc1C(N)=O,n,17,n,n,n,n,20,
CCN(CC)Cc1c(O)ccc2c(=O)c(Oc3ccccc3OC)coc12,n,14.8,n,n,n,43.8,33.4,K7 EDANS ctr=8.57
COc1ccc(N=Nc2ccc(O)c3ncccc23)cc1,n,n,n,n,n,x,x,
Cc1ccc(S(=O)(=O)NN2C(=O)c3ccccc3NC2c2ccccn2)cc1 (stereo unspecified),n,20.3,n,n,n,n,4.4,
COc1cccc(-c2csc(N3CCN(CC(=O)Nc4ccc5c(c4)OCO5)CC3)n2)c1,n,n,n,n,n,x,x,
N#Cc1[nH]nc2nc[nH]c(=O)c12,x,n,n,n,n,x,x,
O=c1[nH]c2cc3c(cc2cc1C(c1nnnn1CC1CCCO1)N1CCCC1)OCO3 (stereo unspecified),n,15,n,n,n,n,9.4,
Cc1ccc(NC2=CC(=O)C(=O)c3ccccc32)cc1,n,n,n,n,n,x,x,
C=CCn1c(COc2ccc(Cl)cc2)nnc1SCC(=O)c1ccc(-c2ccccc2)cc1,x,n,n,n,n,x,x,
C=CCN1[C@H](CC(C)C)COc2cccc(F)c2S1(=O)=O,x,n,n,n,n,x,x,
Cc1ccc(S(=O)(=O)NN2C(=O)c3ccccc3NC2C)cc1 (stereo unspecified),n,39.0,n,n,n,n,11.0,
S=C(c1ccccc1)N1CCN(c2ccccc2)CC1,n,n,n,n,n,x,x,
O=C(NCC1CCN(C(=O)C(=O)c2cccs2)CC1)c1ccc2c(c1)OCO2,x,n,n,n,n,x,x,
COCCN(C(=O)c1ccc(-c2ccc(Cl)cc2)o1)c1c(N)n(Cc2ccccc2)c(=O)[nH]c1=O,n,38.9,n,n,n,28.6,29.6,
O=C(Nc1ccc(S(=O)(=O)N2CCCC2)cc1)Nc1ccc(F)cc1F,n,n,n,n,n,x,x,
CCN(CC)Cc1c(O)ccc2c(=O)c(-c3ccccc3)coc12,n,26.1,n,n,n,23.0,30.6,
CC(=O)Nc1ccc2nc(-c3cccs3)[nH]c2c1,n,16.1,n,n,n,35.9,27.6,K7 EDANS ctr=8.23
Cc1cc(C)c2c(N)c3ccccc3nc2n1,n,15.7,n,n,n,69.5,76.5,
Oc1ccc(/C=N/Nc2cc(N3CCCC3)nc(N3CCCC3)n2)cc1,n,n,n,n,n,x,x,
COc1ccc(CCNC(=O)c2c(O)c3cccc4c3n(c2=O)CC4)cc1OC,44,n,n,n,n,x,x,
